# HP1b binding inh: HP1-beta chromodomain-methylated histone interaction inhibition; P83916; AlphaScreen HP1-beta / biotin-H3K9me3 peptide binding; Potency, µM (doses to about 114 µM), for the others: top-dose activity change, negative = inhibition, usual class: inhibitors; actives 0.56% (n = 390,000); also: nearly all actives have a fitted effect of over 70% in size
#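 AlphaScreen: HP1-beta (50 nM) preformed 30 min with biotin-H3(1-18)K9me3 peptide (50 nM) in PBS pH 7.4, 0.01% Tween-20. Compound added for 30 min at RT, then streptavidin donor/nickel chelate acceptor beads (10 ug/mL) for 30 min.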
# PLK1 PBD block: blocks phosphopeptide binding to human PLK1 polo-box domain; AID 720504; actives 2.8% (n = 360,000); Plk1 PBD binding of FITC phosphopeptide, fluorescence polarization; Potency, µM, inactives show max response, negative = inhibition, most hits filed as inhibitors; P53350; also: series mostly up to about 57 µM; % is scaled to controls: 0 for no effect and ±100 for the full control effect; nearly all actives have a fitted effect of over 65% in size
# VDR inhibitor: blocks the human vitamin D receptor; P11473; AID 504847; VDR-SRC2-3 peptide fluorescence polarization, 2 h; Potency, µM, for the others: max response, negative = inhibition, most hits filed as inhibitors; actives 0.93% (n = 400,000); also: % is scaled to controls: 0 for no effect and ±100 for the full control effect
# Target sequence (P11473 whole entry, looked up): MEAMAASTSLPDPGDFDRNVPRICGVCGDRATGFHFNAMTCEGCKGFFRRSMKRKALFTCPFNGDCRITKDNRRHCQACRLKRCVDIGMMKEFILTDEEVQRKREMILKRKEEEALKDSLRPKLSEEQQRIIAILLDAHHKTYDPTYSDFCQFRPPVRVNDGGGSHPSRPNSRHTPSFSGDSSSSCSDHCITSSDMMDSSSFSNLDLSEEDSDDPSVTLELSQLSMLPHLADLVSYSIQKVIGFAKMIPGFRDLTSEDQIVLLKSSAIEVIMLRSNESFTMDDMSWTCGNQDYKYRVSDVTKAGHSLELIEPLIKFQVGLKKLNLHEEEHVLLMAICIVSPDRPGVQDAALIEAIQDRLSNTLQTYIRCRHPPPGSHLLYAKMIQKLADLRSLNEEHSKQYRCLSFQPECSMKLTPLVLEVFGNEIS
#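 Compounds are added to VDR with labelled SRC2-3 coactivator peptide and held 2 h at room temperature. Inhibition of the VDR–peptide interaction is then read as a change in fluorescence polarization.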
# G9a inh: inhibitors of human histone lysine methyltransferase G9a. AID 504332. G9a H3K9 monomethylation, AlphaScreen, 2 h. Potency, µM (titrated, usually from 102 µM), for inactives: top-dose activity, negative = inhibition, most hits filed as inhibitors. actives 8.8% (n = 350,000); also: % is scaled to controls: 0 for no effect and ±100 for the full control effect; nearly all actives have a fitted effect of over 75% in size
# Target sequence (Q96KQ7 913-1193 limits assumed): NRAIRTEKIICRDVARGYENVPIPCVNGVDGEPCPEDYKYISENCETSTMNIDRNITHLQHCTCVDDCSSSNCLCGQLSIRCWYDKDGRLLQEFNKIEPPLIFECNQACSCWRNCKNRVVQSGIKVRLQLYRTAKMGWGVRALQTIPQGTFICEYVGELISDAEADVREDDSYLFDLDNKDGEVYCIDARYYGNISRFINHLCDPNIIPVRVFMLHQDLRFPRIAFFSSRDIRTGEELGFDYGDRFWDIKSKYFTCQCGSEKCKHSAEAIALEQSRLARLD
#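 Signal arises when biotinylated H3K9 peptide, once monomethylated, bridges streptavidin donor and antibody-captured acceptor beads. Enzyme at 20 nM was preincubated 15 min with test compounds; peptide 500 nM and SAM 20 uM then reacted for 2 h.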
# JMJD2A Tudor: JMJD2A Tudor domain (human) inhibition | Potency, µM (highest dose often 114 µM), without a hit: at the highest dose activity change, negative = inhibition, actives largely listed as inhibitors | AlphaScreen JMJD2A-Tudor / H3K4me3 peptide binding | actives 4.4% (n = 390,000) | O75164 | AID 504339; also: % is scaled to controls: 0 for no effect and ±100 for the full control effect; nearly all actives have a fitted effect of over 50% in size
# BAZ2B block: BAZ2B (human) inhibition; AlphaScreen BAZ2B-H3K14Ac peptide displacement; Potency, µM (series often up to 114 µM), for inactives: at the top dose activity change, negative = inhibition, most hits filed as inhibitors; actives 4.4% (n = 360,000); AID 504333; also: % is scaled to controls: 0 for no effect and ±100 for the full control effect; nearly all actives have a fitted effect of over 60% in size
#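 Compounds, titrated to a top concentration of 110 uM, were incubated 30 min at room temperature with preformed BAZ2B/acetyl-K14 H3 peptide complex (50 nM each). Proximity signal was measured by AlphaScreen after 20 min with beads.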
# An asterisk follows results filed as active; ? = inconclusive; nt = no result shown; ! = not active in a repeat; [ ] = dose if it differs, or a comment. Hits are enriched below; roughly 11% of the tested compounds scored in any of these assays. Calls follow the shape of the dose curve; as a rule, active = well fitted curve in the direction sought with a large enough effect; inconclusive = small, poorly fitted or top-dose-only effect, or another doubt; inactive = no such curve, though single readings can be large; an effect the other way counts as inactive or inconclusive. Potency is read from the fitted curve at half-maximal effect.
SMILES,HP1b binding inh,PLK1 PBD block,VDR inhibitor,G9a inh,JMJD2A Tudor,BAZ2B block
CCCc1nnc(NC(=O)CCC(=O)N2CCN(CCOC(c3ccccc3)c3ccccc3)CC2)s1,1%,-3%,9%,-21%,-29%,-37%
Cc1ccc(Cl)c(O)c1,nt,nt,13%,30%[59 µM],nt,nt
O=C(c1ccc2c(c1)N(Cc1ccc(F)cc1)C(=O)c1ccccc1S2)N1CCC2(CC1)OCCO2,-8%,nt,1%,3%[59 µM],?,-19%
Cc1cccc(CN2CCN(c3ccc(Cl)cc3)CC2)c1,?,4%,-9%,32µM*,22µM*,50µM*
O=c1[nH]c(=O)n(Cc2ccc(F)cc2)c(O)c1/C=N/Nc1ccccc1,8%,-13%,-7%,10µM*,-32%,-15%
Cc1cc(C(=O)CS(=O)c2ccc(F)cc2)cc(C)c1OC(=O)N(C)C (centres undefined),34%,12µM*,-27%,40µM*,-7%,-13%
N[C@H](CCP(=O)(O)O)C(=O)O,nt,nt,-2%,nt,nt,nt
COc1ccccc1N1CCN(S(=O)(=O)c2ccc3c(c2)oc(=O)n3C)CC1,8%,3%,-7%,3%[59 µM],-16%,?
N#Cc1cccc(NC(=O)N2CCCC3(CCN(C(=O)Oc4ccccc4)CC3)C2)c1,nt,nt,-3%,-3%[12.7 µM],nt,nt
COc1ccccc1N1CCN(CCc2c[nH]c3cc4c(cc23)OCO4)CC1,?,4%,-12%,nt,25µM*,nt
O=C1NC(=O)N(C2CCCCC2)C(=O)C1C1c2ccccc2C(=O)N1Cc1ccccc1 (centres undefined),40%,-7%,5%,56µM*,6%,-24%
C[C@@H]1O[C@H](C[N+](C)(C)C)C[C@@H]1O,nt,nt,-1%,15%[59 µM],nt,nt
C[N+]1(C)CCN(c2ccccc2)CC1,0%,-3%,6%,8.4µM*!,45µM*,-32%
Cc1ccccc1CN1CCc2nc(N3CCN(c4ccccn4)CC3)ncc2C1,20%,nt,15%,-3%[12.7 µM],89µM*,?
O=C(CNC1CCCCC1)N1CCC2(CC1)OCCO2,?,-6%,13%,35µM*,3.2µM*,?
Clc1ccc(Cl)cc1,nt,nt,12%,29%[59 µM],nt,nt
Cc1cc(/C=C2\C(=O)NC(=O)N(c3ccc(Cl)cc3)C2=O)c(C)n1C,58%,-9%,-6%,nt,-6%,-6%
CCN(CC)c1ccc(/C=C2\C(=O)NC(=O)N(Cc3ccco3)C2=O)cc1,-12%,?,?,?,?,50µM*
CCCCCCCCCCCCCC(=O)O[C@@H]1[C@@H](C)[C@@]2(O)[C@@H](C=C(CO)C[C@@]3(O)C(=O)C(C)=C[C@@H]23)C2C(C)(C)[C@@]21OC(C)=O (some centres undefined),nt,nt,-4%,7.9µM*!,nt,nt
CN(C)/C=c1\sc2c(C#N)cc(C(=O)c3ccc(Br)cc3)n2c1=O,52%,54%,-9%,6%[12.7 µM],-1%[11.4 µM],10%
C[C@@H](C1CC[C@@]2(O)C3=CC(=O)[C@@H]4C[C@@H](O)[C@@H](O)C[C@]4(C)[C@H]3CC[C@]12C)[C@H](O)CCC(C)(C)O (some centres undefined),64%,nt,-11%,nt,-6%,nt
CS/C(N)=C(C#N)/C(C#N)=C(\N)SC,nt,nt,45µM*,?,nt,nt
O=C(Cc1ccccc1)N1CCN(Cc2cccc(Cl)c2)CC1,?,0%,-14%,21%[0.501 µM],3.2µM*,?
Cn1c(=O)oc2cc(S(=O)(=O)N3CCCC(C(=O)NCc4ccccc4Cl)C3)ccc21 (centres undefined),43%,nt,-17%,5%[59 µM],-2%,-1%
CN1C(=O)CCS(=O)(=O)[C@@H]1c1ccc(Cl)cc1,nt,nt,0%,5%[21.5 µM],nt,nt
SMILES,HP1b binding inh,PLK1 PBD block,VDR inhibitor,G9a inh,JMJD2A Tudor,BAZ2B block
O=c1[nH]c(=O)n(CCC2=CCCCC2)c(O)c1/C=N/Nc1ccccc1,51%,-13%,?,3.5µM*,-31%,-24%
CC(=O)N1N=C(c2c(O)n(C)c(=O)n(C)c2=O)CC1c1ccccc1 (centres undefined),55%,-7%,-4%,40µM*,-29%,-22%
COc1cc(C2SCC(=O)Nc3c2c(C)nn3-c2ccccc2)cc(OC)c1OC (centres undefined),25%,-6%,-5%,-34%[59 µM],0%,-8%
O=C1NC(=O)C(CCc2ccncc2)(CCc2ccncc2)C(=O)N1CCc1ccc(F)cc1,19%,-1%,1%,-24%,-27%,5%
O=C(COc1ccccc1[N+](=O)[O-])N1CCN(CCc2ccncc2)CC1,38%,nt,22%,-30%[59 µM],-16%,-29%
CCOC(=O)c1c(C)c(P(=S)(N2CCOCC2)N2CCOCC2)n(C)c1C,?,27µM*,7%,6.3µM*,-25%,?
COc1cc(OC)cc(C(=O)NC(=S)N2C[C@H]3C[C@H](C2)c2cccc(=O)n2C3)c1,2%,-12%,5%,50µM*,-28%,?
CN1CCN(c2cc(N3CCCC3)c([N+](=O)[O-])cc2F)CC1,?,?,5%,?,?,-36%
CC(C)(C)C(O)C(Oc1ccc(-c2ccccc2)cc1)n1cncn1 (centres undefined),nt,nt,-12%,nt,nt,nt
CN1C(=O)[C@]23CC4=CC=C[C@H](O)[C@H]4N2C(=O)[C@@]1(CO)SS3,nt,nt,4µM*,nt,nt,nt
C=CCN1C[C@H](C)N([C@@H](c2ccccc2)c2ccc(C(=O)N(CC)CC)cc2)C[C@H]1C,nt,nt,13%,nt,nt,nt
O=C(COC(=O)c1cccnc1Cl)NCCc1ccc(F)cc1,46%,0%,-2%,nt,0%,nt
CCC(CC)N1CCN(C(=O)Cc2ccccc2)CC1,?,0%,18%,11µM*,3.2µM*,?
CCOC(=O)c1c(C)n(Cc2ccc3c(c2)OCO3)c2ccc(O)cc12,-13%,-7%,-5%,?,-15%,?
O=C1NC(=S)N(c2ccccc2F)C(=O)/C1=C\c1cccs1,-12%,7.5µM*,?,1.3µM*,50µM*,50µM*
O=C1NC(=O)C(=CCc2ccccc2)C(=O)N1,62%,0%,?,nt,-8%,nt
CN1CCc2c(C#N)c(Cl)nc(Cl)c2C1,50%,-12%,-6%,45µM*,-11%,-1%
O=C(c1ccncc1)N1CCC[C@@]2(CCN(Cc3nccs3)C2)C1,nt,nt,1%,-2%[12.7 µM],nt,nt

# Assay outcomes (PubChem)
